In PubChem BioAssay (EPA / NIEHS):
Several values for one entry are separate records, joined by “and”; a condition that tells them apart may be missing. Equal values may be shown once. Inconclusive results are not listed. Where a structure was tested more than once in an assay, its records may differ in their call. Activity calls are given as the source filed them. Rule for the calls, unless noted: active = hit-call score of the fitted dose curve at least 0.9, where 1 is the maximum; inactive = score below 0.9.

Columns and labels:
[1] = CCTE_Deisenroth_AIME_384WELL_CTox_Active: Cytotoxicity Assessment (CTOX) in CCTE's 384-well Estrogen Receptor Transactivation Assay with AIME metabolic competence (metabolism positive), Deisenroth Lab (AID 2284037; active = hit-call score of the fitted dose curve at least 0.9, where 1 is the maximum;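 note: chemicals first conditioned 2 h by alginate-bound induced rat liver S9 before cells; activity means signal loss indicating cell death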)
Summary of the method: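 Cytotoxicity in VM7Luc4E2 breast cells, 24 hour, measured as protease-substrate fluorescence loss, after 2-hour metabolic conditioning with induced rat hepatic S9 in alginate microspheres. Concentrations 0.002 - 200 uM, 10 points, bidirectional fitting.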

[2] = CCTE_Deisenroth_AIME_384WELL_CTox_Inactive: Cytotoxicity Assessment (CTOX) in CCTE's 384-well Estrogen Receptor Transactivation Assay without AIME metabolic competence (metabolism negative), Deisenroth Lab (AID 2284039; active = hit-call score of the fitted dose curve at least 0.9, where 1 is the maximum;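 note: cell viability via live-cell protease substrate cleaved to fluorescent probe; cells exposed 24 h to medium preincubated 2 h with alginate-water beads without S9; loss of fluorescence signal means loss of viability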)
Summary of the method: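 Fluorescent protease-substrate viability readout after 24 h exposure of VM7Luc4E2 cells to conditioned medium. Chemicals (0.002–200 uM) first sat 2 h over alginate-water beads, no S9. Data fitted bidirectionally, loss of signal meaning viability loss.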

[3] = CCTE_Shafer_MEA_dev_active_electrodes_number: CCTE's Neural Network Formation Assay for Number of Active Electrodes, Shafer Lab (AID 2284040; active = hit-call score of the fitted dose curve at least 0.9, where 1 is the maximum;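 for AC50: potency for loss of active electrodes versus DMSO so lower counts are hits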)
Summary of the method: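 Developing rat cortical networks on MEAs, exposed DIV 0–12. Value is the AUC of active-electrode counts (≥5 spikes/min) from days 5, 7, 9, 12, relative to DMSO.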

[4] = CCTE_Shafer_MEA_dev_burst_rate: CCTE's Neural Network Formation Assay for Burst Rate, Shafer Lab (AID 2284042);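 for AC50: potency for loss of burst rate below DMSO control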
Summary of the method: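 Exposure ran continuously over 12 days of network development in rat cortical cultures, with compound refreshed during full media changes on DIV 5 and 9. Single-electrode bursts per recording time, well-mean over active electrodes, trapezoidal AUC across days 5–12, fitted downward relative to DMSO.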

[5] = CCTE_Shafer_MEA_dev_bursting_electrodes_number: CCTE's Neural Network Formation Assay for Number of Bursting Electrodes, Shafer Lab (AID 2284043; active = hit-call score of the fitted dose curve at least 0.9, where 1 is the maximum;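 for AC50: potency is for loss of bursting electrodes relative to DMSO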)
Summary of the method: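 Number of electrodes reaching ≥1 burst every 2 min was recorded at DIV 5, 7, 9 and 12 and collapsed as trapezoidal area under the curve. Cultures were rat cortical neurons on MEA plates, dosed continuously from plating with medium and treatment refreshed on DIV 5 and 9.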

[6] = CCTE_Shafer_MEA_dev_per_burst_interspike_interval: CCTE's Neural Network Formation Assay for Burst Interspike Interval, Shafer Lab (AID 2284044);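 note: mean spike spacing inside bursts as AUC over recordings on days 5 7 9 12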;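 for AC50: potency for a decrease of within-burst interspike interval below DMSO level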
Summary of the method: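 Neurons from rat cortex plated onto PEI-coated MEA wells with laminin […] at 1.5 x 10^5 cells/well, then treated from day 0. Media and compound fully replaced on DIV 5 and 9. Extracellular spontaneous firing recorded four times; interspike interval per burst summarised as AUC.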

[7] = CCTE_Shafer_MEA_dev_interburst_interval_mean: CCTE's Neural Network Formation Assay for Mean Interburst Interval, Shafer Lab (AID 2284046);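 note: well-mean interburst interval of bursting electrodes as AUC over four recording days; curve fitted for decrease in interburst interval relative to DMSO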
Summary of the method: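 Primary rat cortical neurons on PEI-coated 48-well MEA plates (laminin added with cells at plating) (16 electrodes/well), exposed from plating day 0 with renewal at DIV 5 and 9. Mean inter-burst interval averaged over bursting electrodes, AUC across days 5, 7, 9, 12; DMSO baseline.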

[8] = CCTE_Shafer_MEA_dev_inter_network_spike_interval_mean: CCTE's Neural Network Formation Assay for Mean Inter-network Spike Interval, Shafer Lab (AID 2284047);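 for AC50: potency for a decrease in mean inter-network spike interval below DMSO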
Summary of the method: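 Mean time between consecutive network-spike peaks, recorded extracellularly (adaptive spike detection) on DIV 5, 7, 9 and 12, summarized as trapezoidal AUC. Rat cortical cultures on MEAs dosed continuously days 0–12, re-dosed at feeds; loss-of-signal fit relative to DMSO.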

[9] = CCTE_Shafer_MEA_dev_network_spike_number: CCTE's Neural Network Formation Assay for Number of Network Spikes, Shafer Lab (AID 2284048);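 note: synchronized bursts across electrodes counted on days 5 7 9 12 and integrated as AUC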;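 for AC50: fit as a loss of signal meaning fewer network spikes than DMSO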
Summary of the method: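 Number of network spikes (coordinated firing across electrodes) recorded on days 5, 7, 9 and 12 and summarised as area under the curve. Rat cortical cultures on MEA, continuous compound exposure with full medium/treatment exchange at DIV 5 and 9.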

[10] = CCTE_Shafer_MEA_dev_network_spike_peak: CCTE's Neural Network Formation Assay for Mean Number of Electrodes in Network Spike, Shafer Lab (AID 2284049);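 for AC50: fitted for loss of signal meaning fewer electrodes in network spikes than DMSO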
Summary of the method: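 Rat cortical primary culture, 1.5 x 10^5 cells/well, 48-well MEA (16 electrodes/well). Dosing day 0 through DIV 12, full media/compound exchange DIV 5, 9. AxIS adaptive spike detection; AUC over days 5/7/9/12; loss-of-signal vs DMSO.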

[11] = CCTE_Shafer_MEA_dev_spike_duration_mean: CCTE's Neural Network Formation Assay for Mean Spike Duration, Shafer Lab (AID 2284051);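 note: mean network spike duration pooled as area under curve over DIV 5 to 12 recordings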;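 for AC50: potency for a decrease in mean network spike duration versus DMSO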
Summary of the method: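 Spontaneous activity was recorded on days 5, 7, 9 and 12 from rat cortical cultures grown on microelectrode arrays and dosed continuously from day 0, with media and compound renewed after the DIV 5 and 9 recordings. Network-spike duration was collapsed by area under the curve.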

[12] = CCTE_Shafer_MEA_dev_network_spike_duration_std: CCTE's Neural Network Formation Assay for Standard Deviation of Network Spike Duration, Shafer Lab (AID 2284052);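 note: hits are decreases in network spike duration SD versus DMSO vehicle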
Summary of the method: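 Network spike duration variability was collapsed across recordings on days 5, 7, 9 and 12 by trapezoidal area-under-curve and fitted downward against DMSO. Cultures were rat cortical neurons on PEI-coated MEA plates, dosed continuously from plating, refed with compound DIV 5/9.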

[13] = CCTE_Shafer_MEA_dev_per_network_spike_spike_number_mean: CCTE's Neural Network Formation Assay for Mean Number of Spikes in a Network Spike, Shafer Lab (AID 2284053);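 for AC50: fitted as decrease in spikes per network spike relative to DMSO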
Summary of the method: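 Mean spike count within each network spike, taken in a 0.05 s window at its peak, was recorded on days 5, 7, 9 and 12 and integrated as trapezoidal area under the curve. Rat cortical cultures on MEA plates received continuous compound from day 0, refreshed at medium changes on DIV 5 and 9.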

[14] = CCTE_Shafer_MEA_dev_per_network_spike_spike_percent: CCTE's Neural Network Formation Assay for Percent of Spikes in a Network Spike, Shafer Lab (AID 2284054)
Summary of the method: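 Metric: fraction of spikes falling in a 0.05 s window at network-spike peaks. Recordings were made on days 5, 7, 9 and 12 and collapsed by trapezoidal AUC. Cultures were rat cortical neurons on MEA plates, dosed continuously from plating, re-dosed at media changes.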

[15] = CCTE_Shafer_MEA_dev_LDH: CCTE's Lactate Dehydrogenase Assay for Cytotoxicity in the Neural Network Formation Assay, Shafer Lab (AID 2284068; active = hit-call score of the fitted dose curve at least 0.9, where 1 is the maximum;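 note: exposure for twelve days from plating with re-dosing on DIV 5 and 9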)
Summary of the method: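 Primary rat cortical neurons were cultured on PEI-coated MEA plates and exposed from plating through day 12, with compound renewed at medium changes on DIV 5 and 9. LDH activity was read spectrophotometrically; loss of signal versus DMSO indicates reduced viability.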

[16] = UKN5_HCS_SBAD2_cell_viability: Viability Assessment in the University of Konstanz (UKN) Leist Lab Neurite Outgrowth Assay in human iPSC-derived immature Dorsal Root Ganglia Neurons (UKN5) (AID 2284056)
Summary of the method: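 iPSC-derived immature peripheral neurons (SBAD2) seeded on Matrigel with CHIR99021, SU5402 and DAPT, dosed 1 h later for 24 h. Viability from Hoechst H-33342 and calcein-AM live staining, high-content imaging; bidirectional fit versus DMSO.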

[17] = CCTE_Shafer_MEA_acute_AB: CCTE's Alamar Blue Assay for Cytotoxicity in the Neural Acute Assay, Shafer Lab (AID 2284069; active = hit-call score of the fitted dose curve at least 0.9, where 1 is the maximum;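 note: active compounds lower the viability signal compared with DMSO wells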)
Summary of the method: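 Resazurin reduction (CellTiter Blue, 1:6 in fresh medium) read at ex 544/em 590 nm marks viability loss relative to DMSO. Cells: primary rat cortical neuron networks on microelectrode arrays, treated after baseline recording at 13 or 15 days in vitro.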

[18] = UKN5_HCS_SBAD2_neurite_outgrowth: University of Konstanz (UKN) Leist Lab Neurite Outgrowth Assay in human iPSC-derived immature Dorsal Root Ganglia Neurons (UKN5) (AID 2284070); conditions: actives raise or lower the signal
Summary of the method: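 Cryopreserved SBAD2 peripheral neurons were seeded at 100.000 cells/cm2 in N2-S/KSR medium containing CHIR99021, SU5402 and DAPT, then exposed to compounds for 24 h. Neurite area from calcein-AM high-content imaging was fitted bidirectionally against DMSO.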

DIO2 (gene 1734) = assay: CCTE_GLTED_hDIO2: CCTE's human Deiodinase 2 (DIO2) Inhibition Assay, Great Lakes Toxicology and Ecology Division (GLTED) Lab (AID 2284050; active = hit-call score of the fitted dose curve at least 0.9, where 1 is the maximum)
Summary of the method: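 Readout: absorbance from Sandell-Kolthoff detection of free iodide released by human DIO2 during a 3 h incubation with chemical. Cell-free format, n=3; activity fitted relative to DMSO negative control.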

DIO3 (gene 1735) = assay: CCTE_GLTED_hDIO3: CCTE's human Deiodinase 3 (DIO3) Inhibition Assay, Great Lakes Toxicology and Ecology Division (GLTED) Lab (AID 2284055; active = hit-call score of the fitted dose curve at least 0.9, where 1 is the maximum;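 note: potency is for inhibition seen as loss of released iodide signal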)
Summary of the method: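 hDIO3 (adenovirus-expressed) + test chemical, 3 h incubation; free iodide quantified by Sandell-Kolthoff reaction, absorbance read-out. DMSO negative control, n=3.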

For `COCC(C)N(C(=O)CCl)c1c(C)csc1C` (stereo not drawn), the outcome [1] was “inactive” and the outcome [2] was “inactive”.
In the case of `CCCCC(O)(Cn1cncn1)c1ccc(Cl)cc1Cl` (stereo not drawn), the AC50 [1] is reported as 162 µM (active) and the AC50 [2] is reported as 100 µM (active).
For `COP(=S)(OC)Oc1ccc([N+](=O)[O-])c(C)c1`, the outcome [1] was “inactive”, the outcome [2] was “inactive” and the outcome [3] was “inactive”. The outcome [4] was “inactive”, the outcome [5] was “inactive” and the outcome [6] was “inactive”. The outcome [7] was “inactive”, the outcome [8] was “inactive” and the outcome [9] was “inactive”. The outcome [10] was “inactive”, the outcome [11] was “inactive” and the outcome [12] was “inactive”. For the same molecule, the outcome [13] was “inactive”, the outcome [14] was “inactive” and the outcome [15] was “inactive”.
In the case of `CCC(C)n1c(=O)[nH]c(C)c(Br)c1=O` (stereo not drawn), the outcome [1] is reported as “inactive”.
With `CN=C=S` the outcome [1] was “inactive” and the outcome [2] was “inactive”.
In the case of `N#Cc1c(Cl)cccc1Cl`, the outcome [1] is reported as “inactive” and the outcome [2] is reported as “inactive”.
With `COP(=S)(OC)SCn1nnc2ccccc2c1=O` the outcome [1] was “inactive”, the AC50 [2] was 100 µM (active) and the outcome [4] was “inactive”. The outcome [5] was “inactive”, the outcome [6] was “inactive” and the outcome [7] was “inactive”. For the same molecule, the outcome [8] was “inactive”, the outcome [9] was “inactive” and the AC50 [10] was 15 µM (active). The AC50 [11] was 27.2 µM (active), the outcome [12] was “inactive” and the AC50 [13] was 24.9 µM (active). For the same molecule, the AC50 [14] was 4.18 µM (active), the AC50 [16] was 47.2 µM (active) and the AC50 [15] was 22.7 µM (active). The outcome [17] was “inactive” and the AC50 [18] was 35.1 µM (active).
In the case of `COC(=O)N(C(=O)N1CO[C@@]2(C(=O)OC)Cc3cc(Cl)ccc3C2=N1)c1ccc(OC(F)(F)F)cc1`, the outcome [1] is reported as “inactive”, the outcome [2] is reported as “inactive” and the AC50 [3] is reported as 21.2 µM (active). For the same molecule, the outcome [4] was “inactive”, the AC50 [5] was 15 µM (active) and the outcome [6] was “inactive”. For the same molecule, the outcome [7] was “inactive”, the outcome [8] was “inactive” and the outcome [9] was “inactive”. For the same molecule, the AC50 [10] was 25.9 µM (active), the AC50 [11] was 15 µM (active) and the outcome [12] was “inactive”. The outcome [13] was “inactive”, the AC50 [14] was 15 µM (active) and the AC50 [15] was 7.61 µM (active).
With `CCCCC(C#N)(Cn1cncn1)c1ccc(Cl)cc1` (stereo not drawn) the outcome [1] was “inactive”.
With `CCOP(=S)(OCC)Oc1nc(Cl)n(C(C)C)n1` the outcome [1] was “inactive” and the outcome [2] was “inactive”.
For `CO/N=C(/C1=NOCCO1)c1ccccc1Oc1ncnc(Oc2ccccc2Cl)c1F`, the AC50 [1] was 32.8 µM (active), the AC50 [2] was 15.3 µM (active) and the AC50 [3] was 1.2 µM (active) and 1.05 µM (active). The AC50 [4] was 789 nM (active) and 637 nM (active), the AC50 [5] was 968 nM (active) and 1.02 µM (active) and the AC50 [6] was 2.28 µM (active) and 518 nM (active). For the same molecule, the AC50 [7] was 2.3 µM (active) and 1.29 µM (active), the AC50 [8] was 0.52 µM (active) and the outcome [8] was “inactive”. For the same molecule, the AC50 [9] was 527 nM (active) and 449 nM (active), the AC50 [10] was 1.27 µM (active) and 723 nM (active) and the outcome (DIO2 (gene 1734)) was “inactive”. The AC50 [11] was 856 nM (active) and 904 nM (active), the AC50 [12] was 0.889 µM (active) and the AC50 [13] was 854 nM (active) and 756 nM (active). For the same molecule, the AC50 [14] was 1.52 µM (active) and 801 nM (active), the AC50 (DIO3 (gene 1735)) was 15.9 µM (active) and the AC50 [15] was 643 nM (active) and 858 nM (active). The outcome [17] was “inactive”.
For `CCOC(=O)C(C)OC(=O)c1cc(Oc2ccc(C(F)(F)F)cc2Cl)ccc1[N+](=O)[O-]` (stereo not drawn), the outcome [1] was “inactive”, the AC50 [2] was 100 µM (active) and the outcome [3] was “inactive”. The outcome [4] was “inactive”, the outcome [5] was “inactive” and the outcome [6] was “inactive”. For the same molecule, the outcome [7] was “inactive”, the outcome [8] was “inactive” and the outcome [9] was “inactive”. For the same molecule, the outcome [10] was “inactive”, the outcome [11] was “inactive” and the outcome [12] was “inactive”. For the same molecule, the outcome [13] was “inactive”, the outcome [14] was “inactive” and the outcome [15] was “inactive”. The outcome [17] was “inactive”.
For `CS(=O)(=O)c1cc(C(F)(F)F)ccc1C(=O)c1cnoc1C1CC1`, the outcome [1] was “inactive”, the outcome [2] was “inactive” and the outcome [3] was “inactive”. For the same molecule, the outcome [4] was “inactive”, the outcome [5] was “inactive” and the outcome [6] was “inactive”. For the same molecule, the outcome [7] was “inactive”, the outcome [8] was “inactive” and the outcome [9] was “inactive”. The outcome [10] was “inactive”, the outcome [11] was “inactive” and the outcome [12] was “inactive”. For the same molecule, the outcome [13] was “inactive” and the outcome [14] was “inactive”.
